The results in this text go back to PubChem BioAssay AID743088 (The Scripps Research Institute Molecular Screening Center, 2013).

Unmarked numbers belong to inactive results.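 How the source made its calls: active means binding inhibited by at least 50%, or stimulated by at least 50%, shown as inhibition of -50% or lower; inactive means the rest.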

The assay concerns Imidazoline I2 Central. In words: off-target binding across receptor panel, profiling panel, selectivity assay for AVPR1a antagonist project, biochemical, Panlabs HitProfilingScreen (AID 743088). To be noted: Panlabs radioligand binding panel, 30 targets, at 10 µM, stronger effect = higher value.

Consider `O=C(C1CCN(c2ccc(Cl)cn2)CC1)N(CC1CC1)c1ccc(Cl)cc1`, for which the inhibition of binding was 27%.
